Laboratory results as given in PubChem BioAssay AID2544 (Sanford-Burnham Center for Chemical Genomics, 2010).
The campaign covered roughly 330,000 compounds. About 390 (0.12%) were called active. This is one part of a sample in which actives are shown more often than they occur.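 The calls were made as follows: active = inhibition reaching a set limit with compound at 10 µM in the primary screen (cut at about 35% in these data); inactive = the rest.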

Each compound was assayed against Intestinal-type alkaline phosphatase (Homo sapiens) (UniProt P09923) (assay: human IAP inhibitors, primary screen, biochemical, luminescence, uHTS (AID 2544;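 also: plate controls were DMSO wells with enzyme for no effect and no-enzyme buffer wells for full effect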)). Conditions: purified IAP, CDP-Star luminescence, 30 min; at 10 µM; stronger effect = higher value.
Chain of Intestinal-type alkaline phosphatase (Homo sapiens) (P09923 whole entry, looked up): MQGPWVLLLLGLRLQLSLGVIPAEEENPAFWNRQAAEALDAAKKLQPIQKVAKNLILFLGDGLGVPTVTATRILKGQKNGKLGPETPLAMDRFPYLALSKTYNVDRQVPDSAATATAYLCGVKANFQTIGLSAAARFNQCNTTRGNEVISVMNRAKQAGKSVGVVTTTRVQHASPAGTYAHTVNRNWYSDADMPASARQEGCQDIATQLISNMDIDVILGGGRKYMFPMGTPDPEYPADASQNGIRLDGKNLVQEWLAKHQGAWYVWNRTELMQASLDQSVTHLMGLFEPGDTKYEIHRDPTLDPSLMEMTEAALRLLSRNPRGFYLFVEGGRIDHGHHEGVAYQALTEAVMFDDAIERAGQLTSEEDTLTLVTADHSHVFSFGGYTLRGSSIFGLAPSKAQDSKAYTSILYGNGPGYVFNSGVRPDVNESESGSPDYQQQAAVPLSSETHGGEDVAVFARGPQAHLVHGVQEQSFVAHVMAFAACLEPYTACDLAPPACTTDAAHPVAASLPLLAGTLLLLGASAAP
`CC(C(=O)N1CCc2ccccc21)N(C)CC(=O)Nc1ccc(F)cc1` (stereo not drawn) was tested, and the inhibition was 22.6% (inactive). With `O=C(CCCl)Nc1ccc(S(=O)(=O)NCc2ccco2)cc1` the inhibition was 7.1% (inactive). `Cc1ccc2cccc(S(=O)(=O)N3CCN(c4ccccc4F)CC3)c2n1` was tested, and the inhibition was 22.1% (inactive). In the case of `CSC1=NC2(C)CCCCC2C12C=CC(=O)C=C2` (stereo not drawn), the inhibition is reported as 12.2% (inactive). For `Cc1c(C=O)c2ccccn2c1C(=O)c1ccncc1`, the inhibition was 35.9% (active). With `OCCC#Cc1ccc(CN2CCN(Cc3ccsc3)C(CCO)C2)cc1` (stereo not drawn) the inhibition was 12.2% (inactive). With `CC(=O)c1ccc(N2CCN(CC(=O)Nc3ccccc3N3CCOCC3)CC2)cc1` the inhibition was 6.2% (inactive). `CCCc1cc(C(=O)N2CCCC(CO)(CCCc3ccccc3)C2)n(C)n1` (stereo not drawn) was tested, and the inhibition was -5.7% (inactive). For `COC(=O)CSc1nnc(NC(=O)CCc2ccccc2)s1`, the inhibition was -5.1% (inactive). `Cc1ccc(Cn2c(=N)c(S(=O)(=O)c3ccc(C)cc3)cc3c(=O)n4ccccc4nc32)cc1` was tested, and the inhibition was -7.4% (inactive). `O=C(NCc1ccc2c(c1)OCO2)C1CCCN(S(=O)(=O)c2cccs2)C1` (stereo not drawn) was tested, and the inhibition was 17.9% (inactive). With `O=C(CCN1C(=O)c2ccccc2C1=O)NCCN1CCOCC1` the inhibition was -14.9% (inactive). In the case of `CCN(Cc1ccccc1)S(=O)(=O)c1cc(C(=O)O)ccc1OC`, the inhibition is reported as -17.1% (inactive). With `COc1ccc(/C=C2\N=C3CCCN3C2=O)cc1` the inhibition was 7.3% (inactive). With `COc1ccccc1C(=O)OCC(=O)Nc1cccc(S(=O)(=O)NC2=NCCCCC2)c1` the inhibition was 19.2% (inactive). In the case of `Cc1c(C(=O)NNC(=O)c2ccncc2)oc2ccccc12`, the inhibition is reported as -50.2% (inactive). With `Cc1cc([N+](=O)[O-])nn1CCCC(=O)Nc1cccnc1Cl` the inhibition was 6.1% (inactive). With `CCNC(=S)N(CCc1c(C)[nH]c2ccc(C)cc12)Cc1ccco1` the inhibition was 3.7% (inactive). With `Cc1cc(C)c2c(n1)sc1c(=O)n(-c3ccccc3)c(=O)[nH]c12` the inhibition was 5.6% (inactive). For `CCN(CC(=O)Nc1ccc2c(c1)OCCO2)Cc1cc(=O)oc2cc(C)c(C)cc12`, the inhibition was 5% (inactive). In the case of `CCOC(=O)c1ccc(NC(=S)Nc2cc(C)cc(C)n2)cc1`, the inhibition is reported as -2% (inactive). In the case of `Cc1cc(C)c2c(Cn3ccnc3)cc(=O)oc2c1`, the inhibition is reported as -7% (inactive). In the case of `Cc1c(Cl)cccc1NC(=O)[C@@]1(CC(=O)O)CC(/C=C/c2ccccc2)=NO1`, the inhibition is reported as 11% (inactive). With `C[N+]1(CCNC(=O)/C=N/O)CCCCC1` the inhibition was -34.9% (inactive). With `COC(=O)NNC(=O)C1CCC(C)CC1` (stereo not drawn) the inhibition was -0.3% (inactive). For `CCOCCCN(C(=O)Cn1nnc(-c2ccc(OC)c(OC)c2)n1)C(CC)C(=O)NC1CCCC1` (stereo not drawn), the inhibition was -21.9% (inactive). With `CC1(C)NC(=O)N(CCCCSc2ccc(Cl)cc2)C1=O` the inhibition was -0.2% (inactive). For `CCc1cc2c(=O)c(-c3ccon3)c(N)oc2cc1OC`, the inhibition was 6.6% (inactive). In the case of `CN1/C(=c2/s/c(=C3/C(=O)N(c4ccccc4)NC3=Nc3ccccc3)n(C)c2=O)C(C)(C)c2ccccc21`, the inhibition is reported as 35% (active). With `Oc1ccc(CNc2ccccc2O)cc1` the inhibition was -0.8% (inactive). With `Cc1ccc2c(c1)nnc1nnc(SCC(=O)O)n12` the inhibition was 36.1% (active). In the case of `CS(=O)(=O)Nc1ccccc1C(=O)OCC(=O)NC1CC1`, the inhibition is reported as -0.7% (inactive). `Cc1ccc(-n2c(C)nnc2SCC(=O)NC2CC2)cc1` was tested, and the inhibition was -12.6% (inactive). For `COc1c(O)cc2oc(-c3ccc(O)c(O)c3)cc(=O)c2c1O`, the inhibition was 40.1% (active). With `CN=C1SC(CC(=O)Nc2ccc(C(=O)O)cc2)C(=O)N1C` (stereo not drawn) the inhibition was 15.6% (inactive). With `O=C(CSc1nnc(CNC(=O)c2ccc(F)cc2)o1)Nc1ccc2c(c1)OCO2` the inhibition was -13.1% (inactive). For `O=C(CN1C(=O)NC(Cc2c[nH]c3ccccc23)C1=O)Nc1ccccc1C(F)(F)F` (stereo not drawn), the inhibition was -22.4% (inactive). For `CC(C)(C)c1ccc(SCCc2ccncc2)cc1`, the inhibition was -36.5% (inactive). With `CCN(C(=O)COC(=O)Cc1c(F)cccc1Cl)c1c(N)n(Cc2ccccc2)c(=O)[nH]c1=O` the inhibition was -9.2% (inactive). In the case of `Cn1c(=O)c2c(nc(N/N=C/c3cccs3)n2Cc2ccc(Br)cc2)n(C)c1=O`, the inhibition is reported as -142% (inactive). For `Cc1ccc(CNC(=O)c2cc(-c3ccccc3C)n(CC3CC(c4cccc([N+](=O)[O-])c4)=NO3)n2)cc1` (stereo not drawn), the inhibition was 17% (inactive). For `Cc1sc2ncn(CC(=O)NCCN(C)C)c(=O)c2c1S(=O)(=O)N1CCC(C)CC1`, the inhibition was 10.2% (inactive). In the case of `CC(Sc1cccc[n+]1[O-])C(=O)Nc1cccc(S(=O)(=O)N2CCOCC2)c1` (stereo not drawn), the inhibition is reported as -16.4% (inactive). `CC(C)Oc1c(Br)cc(Br)cc1/C=N/NC(N)=S` was tested, and the inhibition was 14.7% (inactive). `Cc1ccc(S(=O)(=O)Nc2ccc(F)c(S(=O)(=O)N3CCOCC3)c2)cc1` was tested, and the inhibition was -6.7% (inactive). In the case of `COC(=O)c1cc2c(ccn2C)n1C`, the inhibition is reported as 15.7% (inactive). `O=C(NCCCN1CCCCC1)C1CC(=O)N(CCc2ccccc2)C1` (stereo not drawn) was tested, and the inhibition was -4.4% (inactive). In the case of `CC[C@]1(c2ccccc2OC)C(=O)N(C(=O)OC)N1C(=O)OC`, the inhibition is reported as 8.5% (inactive). For `c1csc(-c2nnc(COc3ncnc4sccc34)o2)c1`, the inhibition was 13.5% (inactive). For `Cn1c(=O)c2sccc2n(Cc2ccc(Br)cc2)c1=O`, the inhibition was 38.1% (active). For `CCOC(=O)Cc1csc(NC(=O)CN(C)S(=O)(=O)c2ccc3c(c2)CCC(=O)N3)n1`, the inhibition was -6.4% (inactive). `COc1cccc(C(=O)n2ccc(-c3cccs3)n2)c1` was tested, and the inhibition was 0.5% (inactive). In the case of `Cc1ccc(-n2ncc3c(Nc4cccc(C(=O)O)c4)ncnc32)cc1`, the inhibition is reported as 17.6% (inactive). With `O=C(NC1=NCCS1)[C@H](Cc1ccccc1)N1C(=O)c2ccccc2C1=O` the inhibition was 4.4% (inactive). For `CCOC(=O)N1CCC(NC(=O)CN2C(=O)COc3ccc(C(C)(C)C)cc32)CC1`, the inhibition was -21.5% (inactive). With `CC#CC[N+](C)(C)CCCCCC` the inhibition was 6.2% (inactive). With `c1ccc(CSCCc2ccncc2)cc1` the inhibition was 39.6% (active). With `COc1ccccc1C(=O)NCCC(=O)NN1C(=O)NC2(CCCCC2)C1=O` the inhibition was 14.4% (inactive). In the case of `O=C(CNC(=O)c1n[nH]c2ccccc12)Nc1cc(Cl)ccc1Cl`, the inhibition is reported as -16.2% (inactive). With `CCCc1ccc(C(=O)[C@@H]2[C@@H](C(C)=O)N3c4ccc(F)cc4C=C[C@@H]3[C@@]23C(=O)Nc2ccccc23)cc1` the inhibition was 0% (inactive). With `CS(=O)(=O)c1sc(C(=O)NC(=S)Nc2ccc(OC(F)(F)F)cc2)c2c1C=CCC2` the inhibition was -34.5% (inactive). In the case of `NC(=O)c1nsc(C(=O)N(CC(=O)NCc2ccc(F)cc2)Cc2ccco2)c1N`, the inhibition is reported as -10.8% (inactive). For `COc1ccccc1C(=O)N(C1=NC(C)CS1)c1ccc(Cl)cc1` (stereo not drawn), the inhibition was -3% (inactive). In the case of `O=C(Nc1cc(S(=O)(=O)N2CCOCC2)ccc1OCC(F)(F)F)c1ccc(N2CCCC2=O)cc1`, the inhibition is reported as 2.5% (inactive). In the case of `CCOC(=O)N1CCN(S(=O)(=O)c2cc3c(cc2C)NC(=O)CO3)CC1`, the inhibition is reported as -3.7% (inactive). In the case of `CS(=O)(=O)N(CC(=O)N1CCOCC1)c1cccc(Cl)c1Cl`, the inhibition is reported as -16.2% (inactive). With `COC(=O)C(C)Sc1ccc2nnc(-c3cccc(F)c3)n2n1` (stereo not drawn) the inhibition was -8.4% (inactive). In the case of `O=C1N(c2ccc(Cl)cc2)C(c2ccc(Cl)cc2)N2CCCN12` (stereo not drawn), the inhibition is reported as 0.2% (inactive). `CCCCc1ccc(NC(=S)N2CCCC(CO)C2)cc1` (stereo not drawn) was tested, and the inhibition was 7.5% (inactive). In the case of `CCn1nnnc1SCC(=O)c1ccc(C)cc1C`, the inhibition is reported as -4% (inactive). In the case of `COc1cccc(CNC(=O)C2CC(=O)N(C3CCCCCCC3)C2)c1` (stereo not drawn), the inhibition is reported as -15% (inactive). In the case of `CSc1ccc(S(=O)(=O)Nc2cccc(F)c2)cc1`, the inhibition is reported as 7% (inactive). In the case of `CCc1cc(CNC(=O)CC2C(=O)NCCN2CC2CCCCC2)on1` (stereo not drawn), the inhibition is reported as -7.8% (inactive). `CCOCc1nnc(NC(=O)CCS(=O)(=O)Cc2ccccc2)s1` was tested, and the inhibition was -9.2% (inactive). `CN(C)/C=C1\C=C(c2ccccc2)OC1=O` was tested, and the inhibition was 0.7% (inactive). `O=C(NCCN1CCOCC1)[C@H](Cc1ccccc1)N1C(=O)c2ccccc2C1=O` was tested, and the inhibition was 41.1% (active). In the case of `Cc1cccn2c(=O)nc(SCC(=O)NCc3ccccc3Cl)nc12`, the inhibition is reported as -1.6% (inactive). With `CN(C(=O)COc1nnc(-c2cccs2)c(-c2cccs2)n1)c1ccccc1` the inhibition was -23.1% (inactive). With `CCOC(=O)COc1cc(OCC(=O)OCC)c2c(=O)cc(-c3ccccc3)oc2c1` the inhibition was -22.1% (inactive). For `O=C(CSc1nccn1-c1cccc(F)c1)NC1CCCC1`, the inhibition was 2.7% (inactive). In the case of `COc1ccc(C(C#N)N2N=C(C)CC2(C)C)cc1` (stereo not drawn), the inhibition is reported as -6.2% (inactive). In the case of `COc1ccc(CNC(=O)CSc2n[nH]c(N)n2)cc1OC`, the inhibition is reported as 5.7% (inactive). With `COc1ccc(-c2nc3cc(C)ccn3c2NC2CCCCC2)cc1SC1CCCCC1` the inhibition was 18.9% (inactive). For `CC(Oc1ccccc1)C(=O)NN1Cc2ccccc2C1=N` (stereo not drawn), the inhibition was -9.2% (inactive). For `COC(=O)[C@H](C(C)C)n1c(C)c(C(C)=O)c(C(C)=O)c1C`, the inhibition was -6.9% (inactive). With `COc1ccc(CN2CCC(c3nc4ccc(Cl)cc4[nH]3)CC2)cc1` the inhibition was -27.1% (inactive). In the case of `CCN1/C(=C\c2ccc3ccccc3[n+]2CC)Sc2cc(C)ccc21`, the inhibition is reported as 39.8% (active). For `O=C(CN(C(=O)c1csnn1)c1ccc(Br)cc1)NC1CCCC1`, the inhibition was -3.8% (inactive). In the case of `CN(Cc1ccccc1Cl)C(=O)C1CCC(=O)N(CCc2cccc(F)c2)C1` (stereo not drawn), the inhibition is reported as -4.4% (inactive). In the case of `CCN(C(=O)COC(=O)c1cc(S(=O)(=O)N2CCc3ccccc32)ccc1OC)C1CCS(=O)(=O)C1` (stereo not drawn), the inhibition is reported as 8.6% (inactive). `O=C(NNC1=C(C(=O)C(F)(F)F)CCC1)c1ccncc1` was tested, and the inhibition was -34.2% (inactive). For `CSc1ccc(CNC(=O)c2ccc(NC(=O)C3=CSCCO3)cc2)cc1`, the inhibition was 17.2% (inactive). `Cc1ccc(C(=O)N(CC(=O)NC2CCCC2)c2ccc(F)cc2)s1` was tested, and the inhibition was -20.5% (inactive).
